Measurements reported in PubChem BioAssay (NCI).
This is part of a sample that, as a whole, favours compounds with a hit. Of some 83,000 tested, about 20% had one in any assay.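 Growth was measured after 48 h exposure to one concentration of compound in 96-well plates. Values under 10 count as active.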 Unmarked numbers belong to inactive results. Activity calls are given as the source filed them.

Legend:
Assay in all cases: NCI-60 one-dose screen, 48 h (100 = growth as untreated, 0 = no growth, -100 = all killed)
Conditions in all cases: 10 µM unless noted
DU-145 prostate = tested on: DU-145 prostate
K-562 leukemia = tested on: K-562 leukemia
MALME-3M melanoma = tested on: MALME-3M melanoma
MDA-MB-231 breast = tested on: MDA-MB-231 breast
RXF 393 renal = tested on: RXF 393 renal
SF-268 CNS = tested on: SF-268 CNS
SF-295 CNS = tested on: SF-295 CNS
SF-539 CNS = tested on: SF-539 CNS
UACC-257 melanoma = tested on: UACC-257 melanoma
M14 melanoma = tested on: M14 melanoma
HCT-15 colon = tested on: HCT-15 colon
HT29 colon = tested on: HT29 colon
SNB-75 CNS = tested on: SNB-75 CNS
SNB-19 CNS = tested on: SNB-19 CNS
U251 CNS = tested on: U251 CNS
PC-3 prostate = tested on: PC-3 prostate
SK-MEL-5 melanoma = tested on: SK-MEL-5 melanoma
UACC-62 melanoma = tested on: UACC-62 melanoma
LOX IMVI melanoma = tested on: LOX IMVI melanoma
SK-MEL-28 melanoma = tested on: SK-MEL-28 melanoma

SMILES	growth (DU-145 prostate)	growth (K-562 leukemia)	growth (MALME-3M melanoma)	growth (MDA-MB-231 breast)	growth (RXF 393 renal)	growth (SF-268 CNS)	growth (SF-295 CNS)	growth (SF-539 CNS)	growth (UACC-257 melanoma)	growth (M14 melanoma)	growth (HCT-15 colon) [%]	growth (HT29 colon)	growth (SNB-75 CNS)	growth (SNB-19 CNS) [%]	growth (U251 CNS)	growth (PC-3 prostate)	growth (SK-MEL-5 melanoma)	growth (UACC-62 melanoma)	growth (LOX IMVI melanoma)	growth (SK-MEL-28 melanoma)
CCCS(=O)(=O)Nc1ccc(F)c(C(=O)c2c[nH]c3ncc(-c4ccc(OCCCC5CCCCN5)nc4)cc23)c1F (stereo not given)	87.5%	30.1%	-25.7% (active)	14.9%	63.9%	68.6%	75.7%	28.4%	-17% (active)	-17.2% (active)	102	2.79% (active)	19.4%	77.5	61.2%	53%	44.7%	-22% (active)	32.8%	-1.65% (active)
C=C(C)[C@@H]1CC[C@]2(C(=O)OCCOCCOCC[P+](c3ccccc3)(c3ccccc3)c3ccccc3)CC[C@]3(C)[C@H](CC[C@@H]4[C@@]5(C)CC[C@H](OC(=O)C(Cl)Cl)C(C)(C)[C@@H]5CC[C@]43C)[C@@H]12	15.5%	-20.9% (active)	-82.9% (active)	-46.7% (active)	-81.7% (active)	4.59% (active)	-82.1% (active)	-20.2% (active)	-27.9% (active)	-80.9% (active)	11.1	5.74% (active)	8.83% (active)	17.6	-5.68% (active)	-23.4% (active)	-99.1% (active)	-39.3% (active)	-91.3% (active)	-43.9% (active)
Nc1ccccc1NC(=O)c1ccc(CSc2nc(N3CCOCC3)c3cccn3n2)cc1	9.93% (active)	5.46% (active)	30.9%	18.8%	-6.46% (active)	4.84% (active)	2.8% (active)	15.2%	-3.3% (active)	5.11% (active)	20.1	0.895% (active)	20.3%	32.7	2.15% (active)	23.1%	-41.1% (active)	-31.9% (active)	-38.6% (active)	16.3%
O=C1NCc2ccc3c(-c4cccc(Cl)c4)c[nH]c3c21	23.3%	10.6%	65.9%	47.6%	-3.81% (active)	52.6%	7.18% (active)	-15.8% (active)	35.6%	15.9%	27.2	7.64% (active)	13.2%	28.6	16.3%	17.2%	31.2%	27%	35%	62.2%
